Screens: PubChem BioAssay, National Center for Advancing Translational Sciences (NCATS)
This is a sample that favours compounds with a hit; in the whole collection about 9.5% have one here.
Pf growth 96h = Primary qHTS for delayed death inhibitors of the malarial parasite plastid, 96 hour incubation | AID 504834, 2011 | P. falciparum luciferase reporter growth, 96 h | 320,000 tested, 6.9% active | Potency, µM (titrated, usually from 28.7 µM), usual class: inhibitors
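Two-generation exposure (96 h) targets delayed-death phenotype. Reporter parasites carrying integrated firefly luciferase, in red cells at 2% hematocrit and 0.05% parasitemia final, kept at 37 C, 5% CO2; luminescence loss indicates inhibition.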
Pf growth 48h = Primary qHTS for delayed death inhibitors of the malarial parasite plastid, 48 hour incubation | P. falciparum luciferase growth in erythrocytes, 48 h | 310,000 tested, 5.9% active | AID 504832, 2011 | Potency, µM (series often up to 28.7 µM), usual class: inhibitors
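A one-generation exposure of luciferase-tagged malaria parasites in RPMI 1640/Albumax erythrocyte culture, 37 C and 5% CO2. Inhibition is inferred from decreased luminescence after adding detection reagent.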
RE007 growth inh = qHTS Assay for Inhibitors of the HIV-1 protein Vpr; S. pombe RE007 Vpr strain, BacTiter-Glo ATP luminescence, 24 h; 360,000 tested, 0.21% active; AID 651644, 2012; Potency, µM (series often up to 92.2 µM), actives largely listed as inhibitors; active means well fitted falling curve with a large enough effect; inconclusive means small, poorly fitted or top-dose-only effect; inactive means no such curve, though single readings can be large or run the other way; further: nearly all actives have a fitted effect of over 50% in size
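Fission yeast strain RE007, carrying one chromosomally integrated HIV-1 vpr copy, was seeded at OD 0.01 in PMG+AL medium with 23 nL pinned compound. After 24 h at 30 °C and 99% humidity, viability was read by BacTiter-Glo luminescence.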
NS1 function inh = qHTS Assay for Inhibitors of Influenza NS1 Protein Function; Potency, µM (titrated, usually from 46.1 µM); 270,000 tested, 0.4% active; calls by dose curve; further: actives are rising curves; nearly all actives have a fitted effect of over 50% in size
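In this qHTS, NS1 from influenza A is expressed in budding yeast, where it slows growth. Cells are switched from glucose to 2% galactose medium (pH 6.0, -URA), treated with compound, and growth recovery is read at OD600.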
SARS PLP yeast = qHTS of Yeast-based Assay for SARS-CoV PLP; S. cerevisiae expressing SARS-CoV PLpro, growth rescue; Potency, µM (series often up to 32.9 µM), usual class: activators; 330,000 tested, 0.19% active; calls by dose curve; further: nearly all actives have a fitted effect of over 55% in size
Of the large screens only hits and unclear results are named; the others gave an inactive call; ! = a repeat was not active. Unless noted, the call rests on the fitted dose curve; in most records, active means well fitted inhibition curve with a large enough effect; inconclusive means small, poorly fitted or top-dose-only effect, or another doubt; inactive means no such curve, though single readings can be large or run the other way.

CCN(CC)CCN1C(=O)C(=O)/C(=C(/O)c2ccc(C)cc2)C1c1ccncc1 (stereo unspecified)	Pf growth 96h inconclusive (no result: RE007 growth inh)
Cc1cc2c(c(=O)n1Cc1ccccn1)C(c1ccc3c(c1)OCO3)C(C#N)=C(N)O2 (stereo unspecified)	none
COc1ccccc1NC(=O)c1cccc2c(Br)cccc12	Pf growth 48h inconclusive
Cc1cc(NC(=O)COc2coc(CN3CCN(c4ccccc4F)CC3)cc2=O)no1	Pf growth 96h 9.28µM, Pf growth 48h inconclusive (no result: NS1 function inh)
CCc1nc2ccc(C(=O)NCCCN3CCCC3=O)cn2c1N(C)Cc1ccc(OC)cc1	none (no result: Pf growth 96h, Pf growth 48h, NS1 function inh, SARS PLP yeast)
Cc1ccc(C(=O)OC(C)C(=O)N(C)C2CCCCC2)cc1S(=O)(=O)N1CCCCC1 (stereo unspecified)	Pf growth 96h inconclusive, Pf growth 48h 12µM (no result: NS1 function inh)
O=C(c1ccc(-c2nnc(Nc3cccc(Cl)c3)c3ccccc23)cc1)N1C[C@H]2C[C@H](C1)c1cccc(=O)n1C2	Pf growth 96h 6.6µM, Pf growth 48h 13µM
CCOC(C(=O)OCC(O)CN(CC)CC)(c1ccccc1)c1ccccc1 (stereo unspecified)	Pf growth 48h 10.4µM
CCCCCCCCCCOc1cc2c(=O)c(C(=O)OCC)c[nH]c2cc1OCC	Pf growth 48h 0.0015µM (no result: RE007 growth inh, NS1 function inh, SARS PLP yeast)
O=C(CCCn1c(=S)[nH]c2ccc(Br)cc2c1=O)NCC1CCCO1 (stereo unspecified)	NS1 function inh 1.8µM, SARS PLP yeast inconclusive
COc1cccc(CN2CCc3ccc(NC(=O)CCc4ccc(C)cc4)cc3C2)c1O	Pf growth 96h inconclusive, Pf growth 48h inconclusive
C(=N\N=C\c1ccccn1)/c1ccccn1	Pf growth 96h inconclusive, Pf growth 48h 13µM
CC1=C(C(=O)Nc2ccccc2C(=O)N2CCN(c3ccccc3)CC2)SCCO1	none (no result: Pf growth 96h, Pf growth 48h, NS1 function inh, SARS PLP yeast)
COC(=O)C1=C(C)Nc2nc3ccccc3n2C1c1cc(OC)c(OC)c(OC)c1 (stereo unspecified)	Pf growth 96h inconclusive, Pf growth 48h 1.9µM
CC(NCC(O)COc1ccc2ccccc2c1)c1ccccc1 (stereo unspecified)	Pf growth 96h 9.3µM, Pf growth 48h 9.3µM
CC(=O)c1ccc(OC(=O)/C=C/c2ccccc2)cc1	Pf growth 96h 10µM
CCOC(=O)C1CCN(S(=O)(=O)c2ccc3c4c(cccc24)C(=O)N3CC)CC1	none (no result: Pf growth 96h, Pf growth 48h, NS1 function inh)
O=C(O)[C@@H](Br)[C@@H](Br)c1ccccc1[N+](=O)[O-]	none (no result: Pf growth 96h, Pf growth 48h, RE007 growth inh, SARS PLP yeast)
CC1CCCN(Cc2c(O)ccc3c2O/C(=C\c2ccco2)C3=O)C1 (stereo unspecified)	Pf growth 96h 3.29µM, Pf growth 48h 2.33µM
COC(=O)c1[nH]c2c(c1C)C(=O)CC(c1ccccc1)C2 (stereo unspecified)	Pf growth 48h inconclusive, SARS PLP yeast inconclusive
Cc1nc(N/N=C/c2cccc(F)c2)cc(N2CCOCC2)n1	Pf growth 96h 9.3µM, Pf growth 48h inconclusive
COc1cc(OC)cc(-c2noc([C@H]3C[C@H](O)[C@@H](CO)O3)n2)c1	none (no result: Pf growth 96h, Pf growth 48h, NS1 function inh, SARS PLP yeast)
CC(=O)N[C@H]1[C@H](O[C@@H]2c3ccc(c(Cl)c3)Oc3cc4cc(c3O[C@@H]3O[C@H](CO)[C@@H](O)[C@H](O)C3C)Oc3ccc(cc3Cl)C[C@H]3NC(=O)[C@@H](N)c5ccc(O)c(c5)Oc5cc(O)cc(c5)[C@H](NC3=O)C(=O)N[C@H]4C(=O)N[C@H]3C(=O)N[C@@H]2C(=O)N[C@@H](C(=O)O)c2cc(O)cc(O[C@H]4O[C@H](CO)[C@@H](O)C(O)[C@@H]4O)c2-c2cc3ccc2O)O[C@H](CO)[C@@H](O)[C@@H]1O (stereo partly specified)	Pf growth 96h inconclusive (no result: RE007 growth inh, NS1 function inh, SARS PLP yeast)
O=C1/C(=C/C=C/c2ccccc2)Oc2c1ccc(O)c2CN1CCN(CCO)CC1	Pf growth 96h inconclusive, Pf growth 48h inconclusive
COc1ccc(C(C(=O)NCCC(C)C)N(CCN2CCOCC2)C(=O)Cn2nnc3ccccc32)c(OC)c1 (stereo unspecified)	Pf growth 96h 5.2µM, Pf growth 48h inconclusive
Cc1ccc(C)c(NC(=O)C(C)N2C(=O)c3ccccc3C2=O)c1 (stereo unspecified)	none
Oc1[nH]c2c(Cl)cc(Cl)cc2c1N=NC(=S)NCC1CCCO1 (stereo unspecified)	Pf growth 96h 6.6µM, Pf growth 48h 1.9µM
CN1CCN(C(=O)c2cc3cc(Cl)ccc3[nH]2)CC1	Pf growth 96h 10µM
O=C(NC1CCCCC1)C(c1cccnc1)N(C(=O)c1csnn1)c1ccccc1 (stereo unspecified)	none
CCN(CC)S(=O)(=O)c1ccc(NC(=O)c2ccc(Sc3nncn3C)c([N+](=O)[O-])c2)cc1	Pf growth 96h inconclusive, Pf growth 48h 12µM
C=CCn1c2ccccc2c2n[nH]c(=S)nc21	Pf growth 96h inconclusive
Cc1cccc(NC(=O)COc2coc(CN3CCN(c4ccccc4)CC3)cc2=O)c1C	Pf growth 96h inconclusive, Pf growth 48h 9.3µM (no result: NS1 function inh)
COc1nnc(-c2ccc(C(=O)N3C[C@@H]4C[C@H](C3)c3cccc(=O)n3C4)cc2)c2ccccc12	Pf growth 96h 2.6µM, Pf growth 48h inconclusive
CCCCN(c1ccccc1)S(=O)(=O)c1cccc(C(=O)Nc2c(C)n(C)n(-c3ccccc3)c2=O)c1	none (no result: Pf growth 96h, Pf growth 48h, NS1 function inh, SARS PLP yeast)
Cc1ccc(C(=O)NNC(=O)CSc2nnc(C(C)C)n2C)cc1	Pf growth 96h inconclusive
Cc1ccc(S(=O)(=O)Nc2ccccc2C(=O)c2ccc(C)c(C)c2)cc1	none (no result: Pf growth 96h, Pf growth 48h, RE007 growth inh, SARS PLP yeast)
O=C(NCC(=O)N1CCC(N2CCCCC2)CC1)C1CCCCC1	Pf growth 96h 1.2µM
CC1(C(=O)Nc2ccc(F)cc2F)CCN1C(=O)CCC1CCCC1 (stereo unspecified)	none (no result: Pf growth 96h, Pf growth 48h, NS1 function inh, SARS PLP yeast)
COC(=O)CCNC(=O)c1ccc2nc(Cc3ccc(OC)c(OC)c3)oc2c1	Pf growth 96h inconclusive
CCC(C(=O)Nc1cc(C(=O)Nc2cc(C)ccn2)ccc1Cl)c1ccccc1 (stereo unspecified)	Pf growth 96h 8.3µM, Pf growth 48h 8.3µM
CC(C)NCC(O)COc1ccc(CCOCC2CC2)cc1 (stereo unspecified)	Pf growth 96h 3.4µM!, Pf growth 48h 13µM!
CC1Cc2cc(/C(O)=C3/C(=O)C(=O)N(CCCn4ccnc4)C3c3ccco3)ccc2O1 (stereo unspecified)	Pf growth 96h 0.21µM
COC(=O)C1=CN(c2ccc(F)cc2)C=C(C(=O)OC)C1c1ccc(O)cc1	none
Cn1c(SCC(=O)N2CCc3ccccc3C2)nnc1-c1ccncc1	Pf growth 96h inconclusive, Pf growth 48h inconclusive
Cc1ccc(NS(=O)(=O)c2ccc(-c3cnc(C4CC4)o3)cc2)cc1	Pf growth 96h 12µM
CCN(CCNC(=O)C1CCCN(c2ncnc3c2nc2n3CCCCC2)C1)Cc1ccccc1 (stereo unspecified)	Pf growth 96h 10.4µM, Pf growth 48h inconclusive
COc1ccc(Cc2nnc(NC(=O)C(C)(C)C)s2)cc1	none
COc1ccc(C(=O)NCCCN(C)CCCNC(=O)c2ccc(OC)cc2)cc1	Pf growth 96h inconclusive
CCCc1nn2c(=O)cc(CSCC(=O)Nc3ccccc3)nc2s1	Pf growth 96h inconclusive
COc1ccccc1NC(=O)Nc1nc(CC(=O)NCc2ccc(F)cc2)cs1	Pf growth 96h inconclusive, Pf growth 48h inconclusive (no result: NS1 function inh)
CC(=O)N(Cc1ccc(F)cc1)C1=C(NCCc2ccccc2)C(=O)c2ccccc2C1=O	Pf growth 96h 0.0037µM, RE007 growth inh inconclusive (no result: Pf growth 48h)
COc1cccc(/C=C/C(=O)OCC(=O)Nc2nnc(-c3ccccc3)o2)c1	Pf growth 96h inconclusive (no result: NS1 function inh)
COC(C[C@@H](O)CC(=O)COCc1ccccc1)OC	none
COc1ccc(N(C(C)=O)C2C=CS(=O)(=O)C2)c(OC)c1 (stereo unspecified)	Pf growth 96h 10µM
CC(=NNC(=O)c1ccncc1)c1cccc(Cl)c1	none (no result: Pf growth 96h, Pf growth 48h, NS1 function inh, SARS PLP yeast)
CCOC(=O)N1CCN(C(=O)C2CCN(Cc3cccc(OCc4ccccc4)c3)CC2)CC1	Pf growth 96h 4.7µM
Cc1ccc(C(=O)NCN2CCN(c3ccccc3)CC2)cc1	none (no result: NS1 function inh)
CC(CCc1ccccc1)NCC(O)COc1ccccc1 (stereo unspecified)	Pf growth 96h inconclusive, Pf growth 48h 5.2µM (no result: NS1 function inh)
CCOc1ccc(NC(=O)CN2CCN(C3c4ccccc4-c4ccccc43)CC2)cc1	Pf growth 48h 13µM
